From PubChem BioAssay
Lmaj promast = inhibitors of Leishmania major promastigote growth | AID 1063 | Leishmania major promastigotes, resazurin fluorescence viability | inhibition, % at 10 µM | actives 9% (n = 200,000); in the data active means inhibition above about 50%;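 further: promastigotes grown with compound for 44 hours at 28 °C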
Ins promoter up = MIN6 insulin promoter up-regulation; MIN6 insulin promoter-GFP reporter, high-content imaging; stronger effect = higher value; z-score at 5 µM; actives 0.3% (n = 190,000);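 active means z-score above 3 at 5 µM with at least 500 cells counted in the well; inconclusive means wells under 500 cells, flagged as cytotoxic or low count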
Cl transport mod = modulators of human KCC2 chloride dependent transport; Q9H2X9; KCC2 cells, thallium flux FluoZin-2 fluorescence; B-score of Tl+ flux slope (higher = more flux/activation; lower = inhibition) at 10 µM; actives 2.2% (n = 190,000);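 active means thallium flux slope and its plate-corrected score both differing from the plate sample mean at a set confidence after two filtering rounds, in either direction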;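 further: slope of fluorescence scaled to starting intensity during 10 to 20 s after thallium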
Target sequence (Q9H2X9 whole entry, looked up): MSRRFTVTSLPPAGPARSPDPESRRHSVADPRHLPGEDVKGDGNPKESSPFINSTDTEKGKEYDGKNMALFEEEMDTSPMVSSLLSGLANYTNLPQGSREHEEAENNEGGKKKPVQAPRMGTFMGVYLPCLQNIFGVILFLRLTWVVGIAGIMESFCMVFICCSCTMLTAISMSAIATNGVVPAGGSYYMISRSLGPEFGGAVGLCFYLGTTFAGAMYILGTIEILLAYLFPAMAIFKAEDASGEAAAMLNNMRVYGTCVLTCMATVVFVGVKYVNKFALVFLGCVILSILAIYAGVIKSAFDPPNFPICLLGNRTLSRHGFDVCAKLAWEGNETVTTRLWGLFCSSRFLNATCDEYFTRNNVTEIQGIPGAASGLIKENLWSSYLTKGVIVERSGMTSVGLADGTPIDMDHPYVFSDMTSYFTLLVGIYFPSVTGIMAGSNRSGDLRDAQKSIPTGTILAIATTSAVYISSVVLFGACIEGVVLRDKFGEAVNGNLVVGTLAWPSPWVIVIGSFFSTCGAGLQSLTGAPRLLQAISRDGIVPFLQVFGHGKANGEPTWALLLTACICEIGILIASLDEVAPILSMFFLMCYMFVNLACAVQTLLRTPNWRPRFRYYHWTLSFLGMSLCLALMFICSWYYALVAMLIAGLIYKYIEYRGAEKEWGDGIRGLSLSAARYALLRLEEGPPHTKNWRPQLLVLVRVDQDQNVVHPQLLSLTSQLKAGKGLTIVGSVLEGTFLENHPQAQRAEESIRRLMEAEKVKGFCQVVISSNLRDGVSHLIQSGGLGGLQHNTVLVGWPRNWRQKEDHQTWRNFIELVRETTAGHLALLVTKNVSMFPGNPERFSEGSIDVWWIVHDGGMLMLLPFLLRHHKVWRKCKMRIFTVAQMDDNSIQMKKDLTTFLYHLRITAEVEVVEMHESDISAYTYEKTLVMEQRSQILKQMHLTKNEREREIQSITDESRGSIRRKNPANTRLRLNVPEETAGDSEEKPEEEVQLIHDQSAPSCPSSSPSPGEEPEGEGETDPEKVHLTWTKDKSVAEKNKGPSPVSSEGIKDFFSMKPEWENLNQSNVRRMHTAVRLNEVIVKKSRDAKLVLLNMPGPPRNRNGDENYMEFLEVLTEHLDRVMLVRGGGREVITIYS
WT yeast gro inh = growth inhibition of WT yeast, mitochondrial fusion screen; actives 2.1% (n = 190,000); inhibition, % at 10 µM; AID 1362; mitochondrial fusion phenotypic screen, WT strain; in the data active means inhibition above about 58%; tested in S. cerevisiae
ROMK primary = modulators of human ROMK potassium channel | Tet-inducible ROMK, thallium flux fluorescence; actives lie on both sides | B-score at 10 µM | actives 2% (n = 130,000) | AID 1918;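 active means signal ratio slope over the read window, or its plate-corrected B-score, at least 3 SD from the plate mean, either direction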;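 further: B-score of the F/F0 ratio slope over 7 to 12 s after thallium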
INS promoter inh = TRM-6 insulin promoter activity inhibition; TRM-6 cells (human fetal islet line), insulin promoter-eGFP reporter, imaging; reporter expression induced with tamoxifen; inhibition, % at 2 µM; actives 0.9% (n = 130,000);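 active means inhibition above the mean plus 3 SD, with well images judged a real hit on visual review, cut at about 60% in these data, passing the limit was not always enough; inconclusive means inhibition over the cutoff but images rejected on review; inactive means inhibition not above the cutoff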
KCC2 secondary = confirmation of human KCC2 transport modulators | shares compounds with Cl transport mod | HEK293-KCC2, thallium flux, FluoZin2 fluorescence; stronger effect = higher value | normalised thallium flux (F/F0 slope) at 10 µM | actives 15% (n = 3,700) | AID 1713;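 active means thallium flux slope above the same plate's solvent-only control mean plus 3 SD; inconclusive means the two replicate wells disagree; inactive means no significant difference from solvent-only control wells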
KCC2 bumet counter = thallium flux persisting under bumetanide in KCC2 cells, counter-screen secondary assay; shares compounds with Cl transport mod; HEK293-KCC2 + bumetanide/ouabain, thallium flux FluoZin2; stronger effect = higher value; normalized thallium flux at 10 µM; actives 49% (n = 3,700); AID 1714;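 active means thallium entry rate above the same plate's blocked-transporter control wells by more than 3 SD; inconclusive means the two repeat wells disagree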;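 further: raw slope of fluorescence over initial fluorescence between 10 and 20 s after thallium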
KCC2 sec2 = KCC2 (human) modulation, second secondary assay. shares compounds with Cl transport mod. HEK293-KCC2, thallium flux FluoZin2 fluorescence; actives lie on both sides; F/F0 rise rate, 10–20 s post-thallium. normalized thallium flux at 10 µM. actives 23% (n = 3,700);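 active means thallium flux slope more than 3 SD above or below the plate's solvent-only control mean, mostly below; inconclusive means the two repeat wells disagreed; inactive means no significant shift from solvent-only controls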;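 further: raw slope with 0.1% DMSO as baseline and bumetanide as block control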
HEK counter1 = counter-screen for KCC2 modulators: effect in parental HEK293 cells; shares compounds with Cl transport mod; thallium flux rate (normalised fluorescence) at 10 µM; AID 1716; actives 46% (n = 3,700); thallium flux FluoZin2, ouabain; baseline-ratio fluorescence slope, 10–20 s after thallium;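 active means thallium flux rate significantly above the same plate's solvent-only control wells, beyond their mean plus 3 SD; inconclusive means the two replicate wells gave conflicting results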
KCC2 ouabain = confirmation of human KCC2 modulators with ouabain. raw Tl+ flux slope (below DMSO = inhibition, above = activation) at 10 µM. actives 48% (n = 3,700). shares compounds with Cl transport mod. HEK293-KCC2, thallium flux FluoZin2 fluorescence; bidirectional: low = inhibitor, high = activator;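 active means thallium flux slope beyond 3 SD from same-plate DMSO control mean in most replicates, usually higher, sometimes lower; inconclusive means repeat tests gave conflicting results; inactive means no significant difference from controls in most replicates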;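 further: slope of initial-normalized fluorescence between seconds 10 and 20 after thallium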
HEK293 Tl flux2 = counter-screen for KCC2 modulators: effect in parental HEK293 cells | shares compounds with Cl transport mod | thallium flux FluoZin-2 fluorescence slope | thallium flux slope at 10 µM | actives 33% (n = 3,700) | AID 1718;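 active means thallium flux slope above the same plate's solvent-control mean plus 3 SD in both duplicate wells; inconclusive means duplicate wells that disagreed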;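 further: run without ouabain in cells lacking the KCC2 cotransporter; slope of fluorescence scaled to its starting value between 10 and 20 s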
Numbers without * were called inactive; ? = inconclusive; / = not tested or not shown. Compounds with a hit are over-represented: about 12% of the library has one in this group of screens.

SMILES | Lmaj promast | Ins promoter up | Cl transport mod | WT yeast gro inh | ROMK primary | INS promoter inh | KCC2 secondary | KCC2 bumet counter | KCC2 sec2 | HEK counter1 | KCC2 ouabain | HEK293 Tl flux2
O=C(/C=C/c1ccco1)Nc1ccccc1N1CCCC1 | 22 | 0.3 | 0.62 | -19 | 0.67 | / | / | / | / | / | / | /
c1ccc(CNc2ncnc3sc4c(c23)CCC4)nc1 | 9 | -0.85 | -4.2* | 0 | / | -41 | 0.0097 | 0.0049 | 0.032 | 0.0059* | 0.021 | 0.01
CC(C)(C)c1cc(CCC(=O)NNC(=S)NC(=O)c2ccccc2)cc(C(C)(C)C)c1O | 97* | -4.3 | 54* | 12 | 0.83 | -29 | 0.033* | 0.11* | 0.036 | 0.091* | 0.082* | 0.02*
CCOC(=O)CSc1nnc(NC(=O)NC(C)C)s1 | 8 | -0.43 | 0.034 | -5 | -0.35 | / | / | / | / | / | / | /
COc1ccc(CN(C(=O)c2ccc(-c3ccccc3)[nH]2)C(C(=O)NC(C)(C)C)c2ccncc2)cc1 (stereo not given) | 93* | / | -4.9* | 7 | 0.027 | 7 | 0.0085 | 0.0072 | ? | 0.0073 | 0.016* | 0.01
C=CCC(CC)C(=O)NC(=O)N1CCCc2ccccc21 (stereo not given) | / | 0.14 | 0.5 | / | / | / | / | / | / | / | / | /
Cc1cccc(Cc2cnc(N3C(=N)SC(C)C3=O)s2)c1 (stereo not given) | -3 | 0.18 | 6* | 69 | 2.4 | 38 | 0.017* | 0.068* | 0.035 | 0.029* | 0.04* | 0.014*
COc1cc(C(=O)Oc2cc(C)cc(C)c2)cc(OC)c1OC | -7 | / | -0.32 | -12 | / | -360 | / | / | / | / | / | /
COc1ccc(C(C(=O)NC(C)(C)C)N(CC2CCCO2)C(=O)CCC(=O)Nc2cc(C)on2)cc1 (stereo not given) | 0 | / | -0.49 | 3 | -0.68 | / | / | / | / | / | / | /
CC(=O)c1cccc(NC(=O)N2CCCC(C(=O)c3cc(F)ccc3F)C2)c1 (stereo not given) | -8 | -0.16 | 0.7 | 0 | 0.24 | / | / | / | / | / | / | /
O=C(Nc1ccn(-c2ccccc2)n1)c1ccc(S(=O)(=O)N2CCCCCC2)cc1 | 66* | -1.8 | / | 21 | 0.19 | 29 | ? | 0.0041 | 0.029 | 0.0072 | 0.016* | 0.011
O=C1NC(=O)/C(=C/c2ccccc2OCc2ccccc2)S1 | -1 | 0.67 | -5.7* | 25 | -0.066 | / | 0.0086 | 0.0071 | 0.033 | 0.0064 | 0.015* | ?
COc1ccccc1C(=O)NNC1=C(C(=O)C(F)(F)F)CCC1 | 0 | -0.16 | 4.9* | 17 | / | -17 | 0.018 | 0.044* | 0.043* | 0.038* | 0.041* | 0.036*
CS(=O)(=O)N(CC(=O)N1CCN(c2ccccc2)CC1)Cc1ccc(Cl)cc1 | -2 | 0.02 | 0.55 | 3 | / | -50 | / | / | / | / | / | /
CCn1c2ccccc2c2c3ncc4cccn4c3ccc21 | / | 0.08 | -0.18 | / | / | / | / | / | / | / | / | /
O=C(CSc1nnc(Cc2ccccc2)o1)c1cc(F)ccc1F | -12 | 0.2 | -7.1* | 5 | -0.17 | -42 | 0.0039* | 0.0046 | 0.02* | ? | 0.012* | 0.0099
CCOc1ccccc1NC(=O)c1ccc(OCC)c([N+](=O)[O-])c1 | -3 | -0.4 | 0.4 | -19 | 0.95 | / | / | / | / | / | / | /
C/C(=N\NC(=S)NC1CCCCC1)c1c(F)cccc1F | 16 | -1.6 | 22* | 74* | / | 23 | 0.014* | 0.066* | 0.028 | 0.021* | 0.046* | 0.011*
O=C(CSCc1ccc(F)cc1)N1CCN(c2ccc(F)cc2)CC1 | 3 | 0.35 | -3.6* | -10 | / | -20 | 0.0063 | ? | 0.032 | 0.0037 | 0.017* | 0.011
COc1ccc(C(=O)C(OC(=O)c2ccccc2)c2ccccc2)cc1 (stereo not given) | 3 | -0.21 | -0.51 | 21 | 1 | 44 | / | / | / | / | / | /
Cc1nn(-c2ccccc2)nc1C(=O)NNC(=O)c1cccc2ccccc12 | / | -0.85 | 69* | / | -0.44 | / | 0.024* | 0.15* | 0.037 | 0.075* | 0.1* | 0.024*
Cc1cc(C)c2c(n1)nn1c(NCCN3CCOCC3)cc(C)nc21 | -3 | -0.39 | 0.013 | 23 | / | / | / | / | / | / | / | /
CCc1nnc(NC(=O)CN2CCN(c3cccc(OC)c3)CC2)s1 | 0 | 0.29 | -0.067 | 12 | 0.49 | -187 | / | / | / | / | / | /
O=C1CC(N(O)C2CC(=O)N(Cc3ccccc3)C2=O)C(=O)N1Cc1ccccc1 (stereo not given) | 1 | -0.44 | / | 11 | -2.4 | -14 | 0.0051 | 0.0049 | 0.026* | 0.0073 | ? | 0.011
COC(=O)c1cccc(NS(=O)(=O)c2cccs2)c1C | 11 | -0.4 | -0.68 | 17 | / | 51 | / | / | / | / | / | /
SMILES | Lmaj promast | Ins promoter up | Cl transport mod | WT yeast gro inh | ROMK primary | INS promoter inh | KCC2 secondary | KCC2 bumet counter | KCC2 sec2 | HEK counter1 | KCC2 ouabain | HEK293 Tl flux2
CCC1=NN2C(=N)/C(=C\c3cccn3-c3ccc(Cl)cc3)C(=O)N=C2S1 | -4 | / | 18* | 29 | 2.4 | 6 | ? | 0.043* | 0.03 | 0.014* | 0.027 | 0.011*
Cc1c(Cl)cccc1NC(=O)Cn1c(-c2ccc(F)cc2)noc1=O | 0 | 0.74 | 0.45 | -5 | / | -54 | / | / | / | / | / | /
Cc1cc(-c2cccs2)c(C#N)c(=S)[nH]1 | / | -0.33 | 33* | / | 0.23 | / | 0.024* | 0.034* | ? | ? | 0.038* | ?
O=C(Cc1cccs1)NCCCc1ccccc1 | -3 | 0.3 | -0.22 | -4 | 1.4 | / | / | / | / | / | / | /
CC(=O)/C(N=Nc1ccc(-n2ccc(C(F)(F)F)n2)cc1)=C(\C)O | / | 0.35 | -0.66 | / | / | / | / | / | / | / | / | /
Cc1ccc(C(=O)NC(=S)Nc2ccccc2N2CCCC2)cc1[N+](=O)[O-] | 34 | -0.28 | 5.5* | 35 | 0.086 | 0 | 0.0076 | 0.042* | 0.033 | 0.018* | 0.04* | 0.012*
COc1ccc(S(=O)(=O)C(C#N)c2nc3ccccc3nc2N2CCCC(C)C2)cc1 (stereo not given) | -5 | -0.7 | -1.4 | -1 | / | 5 | / | / | / | / | / | /
COc1cccc(/C=N/NC(=O)CNC(=O)COc2cccc(C)c2)c1O | / | -0.11 | -0.95 | / | / | / | / | / | / | / | / | /
C/C=C/c1ccc(OCCCNCC(C)O)c(OC)c1 (stereo not given) | -1 | 0.8 | -0.18 | 9 | -1.3 | -48 | / | / | / | / | / | /
